Assay results as given in the supplement of paper PMC3334620.
In all, about 33,000 sequences were measured (“E-score (-0.5 to 0.5)”: median about -0.054, highest 2% from about 0.35 on). The sample as a whole holds a higher share of the highest values than the screen did.

target: T1, Stb5 (UniProt P38699); experiment: PBM E-score (8-mer binding enrichment) (E-score (-0.5 to 0.5)); higher = stronger / more preferred TF binding; conditions: protein concentration: 200 nM; construct: GST-full length
T1 sequence: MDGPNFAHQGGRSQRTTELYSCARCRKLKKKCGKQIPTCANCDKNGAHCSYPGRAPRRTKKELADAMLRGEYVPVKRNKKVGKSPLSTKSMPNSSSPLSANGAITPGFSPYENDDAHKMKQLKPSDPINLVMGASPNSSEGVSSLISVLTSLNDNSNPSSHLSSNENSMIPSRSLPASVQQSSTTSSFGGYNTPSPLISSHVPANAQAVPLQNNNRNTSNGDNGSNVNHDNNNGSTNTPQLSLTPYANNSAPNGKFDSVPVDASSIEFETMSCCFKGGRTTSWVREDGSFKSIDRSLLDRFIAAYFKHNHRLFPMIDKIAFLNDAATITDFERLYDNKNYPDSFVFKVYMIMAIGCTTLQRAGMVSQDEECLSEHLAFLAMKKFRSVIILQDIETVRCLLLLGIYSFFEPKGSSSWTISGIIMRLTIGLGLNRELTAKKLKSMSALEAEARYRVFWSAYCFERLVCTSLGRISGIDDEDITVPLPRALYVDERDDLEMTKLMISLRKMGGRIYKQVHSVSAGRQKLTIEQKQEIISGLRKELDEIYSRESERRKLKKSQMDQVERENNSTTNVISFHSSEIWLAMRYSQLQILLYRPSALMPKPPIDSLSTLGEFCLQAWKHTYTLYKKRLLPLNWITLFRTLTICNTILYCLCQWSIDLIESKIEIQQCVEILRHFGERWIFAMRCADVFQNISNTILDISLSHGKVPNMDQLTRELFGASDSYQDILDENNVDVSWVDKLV
Description: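 Universal 'all 10-mer' protein binding microarrays (Agilent AMADID 015681) probed with GST-tagged S. cerevisiae TFs (full-length or DBD) made by in vitro transcription/translation (PURExpress), about 100-200 nM. Bound TF was detected with fluorescent anti-GST. Each ungapped 8-mer (which stands for itself and its reverse complement) is scored by the PBM enrichment score (E-score), a modified Wilcoxon-Mann-Whitney statistic from -0.5 to +0.5, computed with the Universal PBM Analysis Suite. Scale: above 0.35 generally sequence-specific binding.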

Sequence | PBM E-score
CGGGGTTC | 0.388
GGCCGGCA | 0.289
AGCAACCA | -0.068
CCGCGGTC | 0.32
TGGCGCCA | 0.0517
AGCTATCG | -0.103
ACCCGCTC | 0.246
ATAATCCG | 0.103
AAGGACCA | -0.0213
TAAAACTA | -0.0104
GAAACCCA | 0.0284
CCGTCGGA | 0.37
CGACTCCA | -0.0871
CAAACCCG | 0.216
GTCTCCGA | 0.23
ATCCGACA | 0.283
AAGAACTA | -0.0107
ATCAAGGA | -0.12
GTCCGCAA | 0.196
AGTTGTAC | 0.0567
CAGCGTAA | -0.168
AGCGGACT | 0.39
TACACCAA | -0.128
TAGCACTA | -0.246
CACCGGCC | 0.318

Sequence | PBM E-score
CTTGGGAC | -0.0832
CCGTGTTC | 0.137
GAGTCCCC | -0.12
GGGATTTA | 0.351
AAAGACCA | -0.216
ACACCGTG | 0.416
AACCACCG | 0.406
AAAACGCG | 0.0108
CGGCCTCC | 0.129
CCTTGGCA | -0.227
TACACCGA | 0.414
ATAACCCA | -0.157
CCACCTTC | -0.199
CGTTTGCA | 0.0334
GGACCTAA | 0.365
GGCGGACC | 0.412
CGGGGACA | 0.415
GATACTCC | 0.146
CGGTCACG | 0.149
CACACCTC | -0.0997
AAAAACCC | 0.226
CCAGTATA | -0.066
TCAGTTCA | -0.229
TGAACTAA | -0.153
AACATATT | -0.109

Sequence | PBM E-score
GCTCTTTA | 0.0664
ACTCTAAA | 0.01
CCGACGAC | 0.312
GGTCGCGA | -0.0386
CCCGAACC | 0.144
AAAGCGGG | 0.297
AGCGGAAT | 0.228
AGGCTCTC | -0.369
AATTGAAA | -0.198
AACTCCGA | 0.463
CGGTATTC | 0.275
CGGATCTA | 0.424
GGGGGATA | 0.13
ACTCCCCA | -0.225
CGCCGACG | 0.395
ATTGCAGA | -0.201
AACGGAGA | 0.247
ACACCGCT | 0.419
CTCTATGA | -0.245
CCGCGGAC | 0.362
TCGACCCA | -0.256
CGAGGTGC | -0.146
TAGGTCCA | -0.0733
GGGTCATA | -0.00196
CGCCGAGC | 0.261

Sequence | PBM E-score
ATCCCCCG | 0.292
CACCGAGG | 0.23
TACCGACA | 0.356
GCGGCTAC | 0.192
AACACCGG | 0.474
AAAACGGC | 0.21
GGGTGGTA | -0.0756
CCGACGGC | 0.372
AGGCTCTA | -0.0942
ATCTCCGA | 0.394
AACCGGCG | 0.313
GCGCGGAC | 0.292
CGCAGTTA | 0.359
AACGGTGC | 0.332
AACTAGCC | -0.148
ACCCCGAG | 0.351
AGCGGTGG | 0.346
AACCCGAT | 0.222
ACCGACCC | 0.361
CGGGCCGC | 0.195
GACCGATC | 0.323
ACTCATAT | -0.0119
CACCCCCC | -0.14
ACCGCTCG | 0.357
AAAAGCCG | 0.38

Sequence | PBM E-score
AAACGAAG | -0.0773
ATCACCGC | 0.447
TTCTCCAA | -0.0481
CTGTGCGA | -0.121
AAGTCCCT | -0.209
GATTTGAC | 0.0761
CGGTTCTA | 0.36
ACGCGCCT | 0.013
AGAATCTG | -0.0539
CGGGTTTA | 0.467
GAGCAAGC | -0.168
AACACATA | -0.222
AAACCTTT | 0.0851
ATAGAGTA | -0.0125
CGAGTTAC | -0.104
AACACTAA | -0.111
GTAAGCCA | -0.243
ACCGGTGC | 0.377
ACACAGAG | -0.0564
GAGCCCGC | 0.252
GCCCGTTA | 0.228
CGGAGCTC | 0.249
CGTCCGTC | 0.21
AGCGGTTC | 0.0808
AAGGAGGT | -0.0343

Sequence | PBM E-score
AAACGGAT | 0.197
TGTCTTAA | 0.00631
AGTCTCAT | -0.154
CCAGAACG | -0.0165
ATACCCCC | 0.351
GGGGACTA | -0.0234
AGATCGGA | 0.335
CACCGACG | 0.453
CCCGCGGA | 0.322
CGAATAGC | 0.0153
AAAGCTCG | -0.16
CTCCGCCA | 0.293
CACCGGCA | 0.377
AATTGCCA | -0.27
CAGCGGAC | 0.332
CTAATCCC | 0.354
ATCGCCTC | -0.271
GCCGGAAA | 0.187
AAGCGGCA | 0.344
AAACCGAG | -0.0377
CCTTAATA | 0.03
ATTATCCC | 0.0778
CCCGGCTA | 0.337
AGGCGGAC | 0.356
GGACGGAC | 0.359

Sequence | PBM E-score
CCCGACGC | 0.388
CCGCCCGC | 0.362
AAAAGGGT | -0.27
CCTCCTTC | -0.213
AGCTCCTC | -0.184
CGGGTGTC | 0.00649
CCGCCCCG | 0.409
ATGCCGGC | 0.301
ACCGACGG | 0.42
AAACCGGT | 0.304
AATCCCAT | -0.042
ATAGCCGA | 0.216
AAACTCTA | -0.134
CGGTATTA | 0.472
ACCGCCTC | 0.313
CCCGTTTA | 0.188
GGGGTTTA | 0.329
ACAGGTCA | -0.136
GTTAGAAC | 0.0768
CCCTGCAG | -0.0201
ATTAGTCC | 0.248
CGTTCGGA | 0.243
CCAGCAGC | -0.12
AGACCAGC | -0.285
